Screening data: PubChem BioAssay, The Scripps Research Institute Molecular Screening Center
A selection: hits, their analogues and other compounds. The true share with any hit is near 3.5%.
GPR151 activ: activators of human GPR151 | 650,000 tested, 1% active | activation, % at 11.2 µM | Q8TDV0 | PathHunter beta-arrestin GPR151 cells, luminescence; in the data active means activation above about 4.9%;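 further: 0% = median of compound wells and 100% = cells with positive control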
Target sequence (Q8TDV0 whole entry, looked up): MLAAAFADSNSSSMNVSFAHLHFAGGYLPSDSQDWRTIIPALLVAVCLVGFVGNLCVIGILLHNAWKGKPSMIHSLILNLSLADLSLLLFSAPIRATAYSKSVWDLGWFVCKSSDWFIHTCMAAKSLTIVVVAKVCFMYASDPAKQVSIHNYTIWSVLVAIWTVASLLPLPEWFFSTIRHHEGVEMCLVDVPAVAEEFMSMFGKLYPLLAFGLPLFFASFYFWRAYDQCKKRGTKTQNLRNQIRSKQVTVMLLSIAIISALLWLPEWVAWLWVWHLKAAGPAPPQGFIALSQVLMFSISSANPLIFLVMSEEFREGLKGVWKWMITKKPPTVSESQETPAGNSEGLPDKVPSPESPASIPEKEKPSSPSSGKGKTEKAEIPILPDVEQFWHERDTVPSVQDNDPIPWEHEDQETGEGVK
MITF primary: blocks human microphthalmia-associated transcription factor. O75030. AlphaScreen MITF homodimerization, bead proximity signal. inhibition, % at 2.6 µM. 650,000 tested, 0.91% active; in the data active means inhibition above about 50%;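 further: 0% = vehicle wells with protein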
FBW7 activator: human FBW7 E3 ligase activation, primary screen | 650,000 tested, 0.13% active | normalized activity (activation), % at 26.1 µM | AID 1259310 | AlphaScreen FBW7–phospho-cyclin E peptide binding, activator screen | Q969H0; in the data active means normalized activity above about 1.9%;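 further: purified mutant Fbw7 with reduced substrate affinity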
TEAD-YAP block: TEAD-YAP interaction inhibition; HEK-TIYL cells, TEAD-Gal4/YAP UAS-luciferase luminescence; inhibition, % at 9.12 µM; 640,000 tested, 1.4% active; AID 1259422; in the data active means inhibition above about 32%;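 further: 0% = median of test compound wells and 100% = reference inhibitor wells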
The depositor's hits bear a star.

`c1ccc(CNc2ncnc3sccc23)cc1` gave GPR151 activ -0.2, MITF primary -3.9, FBW7 activator 0.3 and TEAD-YAP block 1.5.
For CS(=O)(=O)N1CCN(Cc2ccc(Cl)cc2)CC1 the results were GPR151 activ 0.1, MITF primary -3.5, FBW7 activator 0.0 and TEAD-YAP block 40.9*.
COc1cccc(NC(=O)CSc2nc3ccccc3c(=O)n2CCC(=O)NCc2ccc(F)cc2)c1 was read as GPR151 activ 3.0, MITF primary 13.4, FBW7 activator 0.1 and TEAD-YAP block -0.1.
`COc1cccc2sc(Nc3nc(-c4ccccn4)cs3)nc12` gave GPR151 activ -0.2, MITF primary -3.2, FBW7 activator -1.8 and TEAD-YAP block 63.3*.
`Cc1ccc(C)c(OCCOCCNC(C)(C)C)c1` gave GPR151 activ 0.2, MITF primary 33.3, FBW7 activator 0.1 and TEAD-YAP block 1.7.
For Cc1nn(CC(=O)Nc2ccc(Oc3ccc(Cl)cc3)cc2)c(C)c1[N+](=O)[O-] the results were GPR151 activ -1.3, MITF primary -13.0, FBW7 activator -0.2 and TEAD-YAP block -2.7.
Screening COc1ccccc1NC(=O)CSc1nc2cc3c(cc2cc1C#N)OCO3 returned GPR151 activ -1.1, MITF primary -8.5, FBW7 activator -0.1 and TEAD-YAP block 2.7.
`O=C(c1cc(-c2cccs2)n(CC(=O)N2CCCc3ccccc32)n1)N1CCOCC1` gave GPR151 activ -0.2, MITF primary -5.1, FBW7 activator -0.1 and TEAD-YAP block 50.7*.
O=C(CCC(=O)Nc1cccc(Cl)c1)N/N=C/c1ccccc1O was read as GPR151 activ -0.1, MITF primary 56.3*, FBW7 activator 0.5 and TEAD-YAP block 6.7.
NC(=O)c1ccsc1NC(=O)COc1ccc(Cl)cc1Cl was read as GPR151 activ -0.1, MITF primary -13.6, FBW7 activator 0.1 and TEAD-YAP block -38.4.
Screening CCN1C(=O)S/C(=C/c2cc(C)n(-c3ccccn3)c2C)C1=O returned GPR151 activ 0.8, MITF primary 9.9, FBW7 activator -0.3 and TEAD-YAP block 68.6*.
For COc1cccc2sc(Nc3nnc(-c4ccccc4Cl)o3)nc12 the results were GPR151 activ 0.6, MITF primary 4.2, FBW7 activator -0.2 and TEAD-YAP block 46.3*.
For COc1ccccc1C1CC(=O)Nc2cc(C)c(C)cc21 (stereo not drawn) the results were GPR151 activ 1.6, MITF primary 14.3, FBW7 activator 0.1 and TEAD-YAP block 56.9*.
`CCOC(=O)c1ccc(NC(=O)CC23CC4CC(CC(C4)C2)C3)cc1` gave GPR151 activ -0.7, MITF primary 9.8, FBW7 activator 0.0 and TEAD-YAP block 69.3*.
CNC(=O)c1ccncc1Nc1cc(Nc2ccc3c(c2)CC(=O)N3)ncc1C(F)(F)F was read as GPR151 activ 2.6, MITF primary 1.9, FBW7 activator -0.2 and TEAD-YAP block -7.0.
For O=C1CCC/C(=N\NC(=O)c2cc(-c3ccncc3)nc3ccccc23)C1 the results were GPR151 activ 2.1, MITF primary -4.6, FBW7 activator 0.1 and TEAD-YAP block 26.3.
For CCOc1ccccc1C1CC(=O)Nc2cc(C)c(C)cc21 (stereo not drawn) the results were GPR151 activ -0.6, MITF primary -6.7, FBW7 activator 0.0 and TEAD-YAP block 40.9*.
Cc1nc(NC(=O)COc2ccc(Cl)cc2Cl)sc1C was read as GPR151 activ -7.3, MITF primary 6.6, FBW7 activator -0.3 and TEAD-YAP block 74.0*.
For Cc1ccc(-n2ncc3c(NC4CCCC4)ncnc32)cc1 the results were GPR151 activ -1.0, MITF primary -7.7, FBW7 activator 0.2 and TEAD-YAP block 37.2*.
`Cc1c(OC(C)C(=O)OCC(C)C)ccc2c3c(c(=O)oc12)CCC3` (stereo not drawn) gave GPR151 activ -0.3, MITF primary -9.9, FBW7 activator 0.0 and TEAD-YAP block -4.3.
For COc1ccc(N2CC(c3nc(-c4cc(OC)c(OC)c(OC)c4)no3)CC2=O)cc1Cl (stereo not drawn) the results were GPR151 activ -1.5, MITF primary -2.9, FBW7 activator 0.5 and TEAD-YAP block -3.7.
`CC(C)n1c(C(O)(c2ccccc2)c2ccccc2)nc2ccccc21` gave GPR151 activ 0.1, MITF primary -15.1, FBW7 activator 0.0 and TEAD-YAP block -1.0.
`Cc1ccc(Cn2nnc3c(SCc4cccnc4)ncnc32)cc1` gave GPR151 activ -0.3, MITF primary 9.5, FBW7 activator 0.2 and TEAD-YAP block -13.3.
`Cc1cc2nc(-c3ccc[nH]c3=O)[nH]c2cc1C` gave GPR151 activ -10.8, MITF primary -10.8, FBW7 activator -0.1 and TEAD-YAP block 85.6*.
`CCN1CCN(Cc2ccc(NC(=O)Nc3cc(F)ccc3F)cc2)CC1` gave GPR151 activ -0.6, MITF primary 0.0, FBW7 activator -0.2 and TEAD-YAP block 40.0*.
O=C(NC(=S)NNC(=O)c1cccs1)c1cccnc1 was read as GPR151 activ -1.0, MITF primary -1.3, FBW7 activator 0.6 and TEAD-YAP block -6.2.
`COc1cccc(C(=O)/C=C/Nc2cc(OC)ccc2OC)c1` gave GPR151 activ 0.9, MITF primary 9.4, FBW7 activator 0.0 and TEAD-YAP block -42.2.
For Cc1ccccc1N1CC(C(=O)NC(C)C)CC1=O (stereo not drawn) the results were GPR151 activ -0.2, MITF primary -12.5, FBW7 activator -0.1 and TEAD-YAP block -0.7.
For CC(=O)NC(Nc1nnc(-c2ccc(C)cc2)s1)C(Cl)(Cl)Cl (stereo not drawn) the results were GPR151 activ -0.6, MITF primary 8.2, FBW7 activator -0.1 and TEAD-YAP block 49.3*.
Screening N=c1nc2n(c3ccccc13)Cc1ccccc1-2 returned GPR151 activ -1.0, MITF primary 7.3, FBW7 activator 0.0 and TEAD-YAP block 71.2*.
`Nc1ncnc(N2CCCCC2)c1[N+](=O)[O-]` gave GPR151 activ -0.7, MITF primary -1.1, FBW7 activator 0.0 and TEAD-YAP block 37.5*.
`Cc1cc2nc(-c3cccc(N)c3)oc2cc1C` gave GPR151 activ -10.1, MITF primary 13.4, FBW7 activator -0.3 and TEAD-YAP block 34.9*.
CC(C)(C)C(=O)NCC1Cc2cccc(-c3ccc(S(C)(=O)=O)cc3)c2O1 (stereo not drawn) was read as GPR151 activ 0.3, MITF primary 17.6, FBW7 activator 0.2 and TEAD-YAP block -7.2.
For C[C@H]1NC(=O)[C@@H]2C[C@H](NC(=O)Nc3ccccc3)CN2C1=O the results were GPR151 activ 0.4, MITF primary -1.5, FBW7 activator 0.1 and TEAD-YAP block 8.4.
